Sampled rows, rich in hits. Any-hit rate of the full collection: about 7.5%.
Rab9 prom act: qHTS Assay for Rab9 Promoter Activators; Huh7 Rab9 promoter-luciferase reporter, luminescence, 24 h; Potency, µM (titrated, usually from 9.22 µM), for inactives: at the top dose activation, negative = inhibition, hits mostly activators; hit rate 2.8% among 320,000; AID 485297, 2010; note: % of control where 0% means no effect; nearly all actives have a fitted effect of over 60% in size
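Using Huh7 cells stably transfected with Rab9 promoter–luciferase, compounds were incubated 24 h at 37 °C, 5% CO2; luciferase luminescence was read 10 min after reagent addition.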
ELG1 genotox: qHTS screen for small molecules that induce genotoxicity in human embryonic kidney (HEK293T) cells expressing luciferase-tagged ELG1; hit rate 1.3% among 330,000; Potency, µM (top dose mostly 46 µM), without a hit: at the top dose activity change, positive = activation, hits mostly activators; HEK293T ELG1-luciferase reporter, luminescence, 16 h; note: % of control where 0% means no effect; nearly all actives have a fitted effect of over 60% in size
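Quantitative HTS format in 1536-well plates. HEK293T ELG1-luciferase reporter cells receive test compound and are incubated 16 hr at 37 °C, 5% CO2; ONE-Glo added, 30 min room temperature, then luminescence read.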
Luc counter: Counterscreen for Luciferase (Kinase-Glo TM) Inhibition | Kinase-Glo luciferase, ATP luminescence, 8 min | hit rate 0.28% among 200,000 | Potency, µM (series often up to 38.3 µM), for inactives: top-dose activity change, negative = inhibition, actives largely listed as inhibitors | AID 1379, 2008; note: % is set by controls: 0 for no effect and ±100 for the full control effect; nearly all actives have a fitted effect of over 60% in size
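Compounds were added to a substrate mix at pH 7.2 (50 mM imidazole, 10 uM ATP, within the enzyme's linear range), followed by Kinase-Glo detection reagent; luminescence was measured after 8 minutes at ambient temperature.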
FLuc modulator: qHTS profiling assay for firefly luciferase inhibitor/activator using purifed enzyme and Km concentrations of substrates (counterscreen for miR-21 project); Luciferin 4-monooxygenase (Photinus pyralis), P08659; purified FLuc, Km substrates, luminescence inhibition; Potency, µM (top dose mostly 57.5 µM), inactives show at the top dose activity change, negative = inhibition, most hits filed as inhibitors; hit rate 6.9% among 360,000;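 note: plate controls were vehicle for no effect and reference inhibitor for full effect; nearly all actives have a fitted effect of over 55% in size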
Target sequence (P08659 whole entry, looked up): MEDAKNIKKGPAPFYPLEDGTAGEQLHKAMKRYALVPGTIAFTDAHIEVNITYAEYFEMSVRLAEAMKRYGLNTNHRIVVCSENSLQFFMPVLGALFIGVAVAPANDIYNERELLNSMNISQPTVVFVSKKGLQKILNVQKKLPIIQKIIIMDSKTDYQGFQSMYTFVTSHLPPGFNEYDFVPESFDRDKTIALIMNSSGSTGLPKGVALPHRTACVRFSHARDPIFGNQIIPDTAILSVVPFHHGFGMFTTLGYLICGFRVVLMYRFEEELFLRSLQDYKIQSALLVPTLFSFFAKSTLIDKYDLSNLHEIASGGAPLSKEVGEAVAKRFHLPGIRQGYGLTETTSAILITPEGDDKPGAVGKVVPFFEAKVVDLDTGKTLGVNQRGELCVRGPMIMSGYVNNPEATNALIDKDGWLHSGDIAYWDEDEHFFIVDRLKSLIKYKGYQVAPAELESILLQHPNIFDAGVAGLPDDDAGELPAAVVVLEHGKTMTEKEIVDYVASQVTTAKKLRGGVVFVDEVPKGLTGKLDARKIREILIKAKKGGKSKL
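Biochemical qHTS of compounds, final roughly 60 µM downward over six points, against 10 nM purified firefly luciferase using Km concentrations of substrates (10 uM D-luciferin, 10 uM ATP) in Tris acetate pH 7.5 buffer; luminescence output.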
NPC1 prom act: qHTS Assay for NPC1 Promoter Activators; Huh7 NPC1 promoter luciferase reporter, 24 h; Potency, µM (series often up to 9.22 µM), without a hit: at the top dose activation, hits mostly activators; hit rate 2.4% among 320,000; AID 485313, 2010; note: % of control where 0% means no effect; nearly all actives have a fitted effect of over 60% in size
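NPC1 promoter–luciferase Huh7 cells; 24 h compound; luminescence.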
SMN2 splice up: qHTS Assay for Enhancers of SMN2 Splice Variant Expression; HEK293 SMN2-luciferase splicing reporter, luminescence, 30-36 h; Potency, µM (top dose mostly 46.1 µM), inactives show at the highest dose activity change, positive = activation, hits mostly activators; hit rate 2.8% among 210,000; note: % of control where 0% means no effect; nearly all actives have a fitted effect of over 55% in size
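HEK293 cells carry an SMN2 minigene-luciferase reporter in which exon 7 inclusion puts luciferase in frame. Cells were seeded at 2000 cells/well, attached for 10-12 hours, then exposed to compounds for 30-36 hours at 37C before ONE-Glo luminescence.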
Active calls of the source: *; ? = inconclusive; / = no result given; [ ] = another dose, or the depositor's remark. Calls come from the whole dose curve; as a rule, active = well fitted curve in the direction sought with a large enough effect; inconclusive = small, poorly fitted or top-dose-only effect, or another doubt; inactive = no such curve, though single readings can be large; an effect the other way counts as inactive or inconclusive. Potency is the fitted concentration of half-maximal effect.

SMILES	Rab9 prom act	ELG1 genotox	Luc counter	FLuc modulator	NPC1 prom act	SMN2 splice up
Cc1ccc(C(=O)COC(=O)c2ccco2)cc1C	13%	23µM*	/	1.5µM*	1%	/
Cn1c(NC(=O)c2ccc(F)cc2)nc2ccccc21	4µM*	?	/	3µM*	3.5µM*	/
N#Cc1nc(-c2ccccc2)oc1N1CCCCC1	-1%	7%	10%	-19%	13%	-18%
COc1cc(NC(=O)c2ccnnc2)cc(C(=O)Nc2cccc(C(F)(F)F)c2)c1	2%	-2%	/	19µM*	0%	/
O=C(Nc1ncc2c(n1)-c1ccccc1CC2)c1ccc(F)cc1	-2%	-5%	1%	?	2%	-16%
CC(=O)Nc1ccc(NC(=O)CSc2ccc(-c3ccc(-n4ccnc4)cc3)nn2)cc1	-4%	-1%	/	?	3%	/
COC(=O)c1cc(NC(=O)c2ccc(-c3ccccc3)cc2)ccc1Cl	-5%	-1%	2%	-2%	-1%	-61%
ClCc1csc(N/N=C/c2cccs2)n1	21%	1%	/	15µM*	4%	/
Nc1c(-c2cccs2)cnn1-c1nc(-c2ccc(F)cc2)cs1	?	5%	-1%	7.6µM*	?	-6%
O=C(O)c1cccc(N/N=C/C2=C(Cl)c3cc(Cl)ccc3SC2)c1	0.79µM*	0.58µM*	2%	1.3µM*	0.32µM*	0.5µM*
COc1ccc2c3c([nH]c2c1)[C@H]1C[C@@H]2[C@@H](C[C@@H](O)[C@H](OC)[C@H]2C(=O)O)CN1CC3	/	/	-7%[7.66 µM]	/	/	?
Cc1nn(C)c(C(=O)NNC(=S)NCC(C)C)c1Cl	-3%	-1%	1%	3%	-1%	-25%
COc1cccc(NC(=O)Nc2ccc3c(c2)nc(C)n3C)c1	0.71µM*	?	?	0.95µM*	0.71µM*	/
COc1ccccc1C(=O)Nc1ccc2c(c1)CCCN2C(=O)c1ccccc1	4%	-2%	/	9.5µM*	1%	/
O=S(=O)(N/N=C\c1ccc(-c2ccccc2Cl)o1)c1ccccc1	-3%	-2%	6%	-7%	2%	-53%
CCN1CCN(Cc2ccc(NC(=O)Nc3ccc(SC)cc3)cc2)CC1	?	?	2%	17µM*	29%	?
Cc1ccccc1C(=O)Nc1ccc2c(c1)OCCO2	0.4µM*	1.8µM*	/	2.4µM*	0.5µM*	/
CCc1ccc(-n2c(=O)c3c4c(sc3n(CC(=O)N3CCCCC3CC)c2=O)CCC4)cc1 (stereo unspecified)	/	/	/	-11%	/	-11%
CCOC(=O)C1CCCN(C/C(O)=C(\C#N)c2nc(-c3ccc(Cl)cc3)cs2)C1 (stereo unspecified)	-6%	-6%	2%	0%	0%	-12%
CSc1ncc(C(=O)NCc2ccc(F)cc2)c(-c2ccccc2)n1	/	/	/	0%	/	/
COc1ccc(-c2cc(=O)c3cc(C)ccc3[nH]2)cc1	3.2µM*	13µM*	-5%[39.9 µM]	1.7µM*	3.2µM*	7.1µM*
COc1ccc(CCNC(=O)C(C)n2nc(C)c3sc4ccccc4c3c2=O)c(OC)c1 (stereo unspecified)	/	/	/	9.5µM*	/	/
Cn1c(-c2ccccc2)cnc1SCC(=O)N1CCCCC1	0.32µM*	?	0%	1.2µM*	0.4µM*	1.4µM*
COc1ccc(/C=N/Nc2cc(C)nc(N)n2)cc1	7%	17%	-6%	19µM*	11%	?
Cc1nc(NC(C)C)c2cnn(CCc3ccccc3)c2n1	?	15µM*	1%	?	24%	4%
SMILES	Rab9 prom act	ELG1 genotox	Luc counter	FLuc modulator	NPC1 prom act	SMN2 splice up
CN1CC(=O)N(CC(=O)Nc2cccc3ccccc23)C1=O	/	0%	/	/	/	/
NC(=O)c1ccccc1NC(=O)Nc1ccc(F)c(Cl)c1	0%	5%	?	9.5µM*	-2%	18%
COc1ccc(CNC(=O)Cn2ncc3c4ccccc4n(Cc4cccc(Cl)c4)c3c2=O)cc1	/	/	/	-8%	/	9%
Cc1cccc(Nc2nc(-c3ccccc3)c(C(=O)Nc3cccnc3)s2)c1	20%	-6%	5%	17µM*	8%	-92%
CC1=CC(=C2C(=O)c3ccccc3C2=O)C=C(C)O1	?	20%	-9%	?	?	9%
Cc1cc(=O)oc2cc(OCC(=O)Nc3nccs3)ccc12	4µM*	10µM*	/	5.4µM*	2µM*	/
c1ccc(Sc2ncnc3c2oc2ccccc23)nc1	?	?	-3%	21µM*	?	46%
O=Nc1ccc(NOC(=O)c2ccccc2)cc1	-3%	-3%	10µM*	0.095µM*	-3%	-38%
Cc1ccc(NC(=O)Cn2c(O)c(N=NC(=O)c3cc4ccccc4cc3O)c3ccccc32)cc1	-8%	-3%	-1%	?	1%	-44%
O=C(COc1ccc(Cl)cc1)c1ccc(O)cc1O	?	?	/	8.5µM*	30%	/
O=C(CN(Cc1ccc(Cl)cc1)C(=O)CNS(=O)(=O)c1ccc(F)cc1)NCC1CCCO1 (stereo unspecified)	5%	6%	/	1%	-6%	/
Cc1ccc(NC(=O)Cc2noc3ccccc23)nc1	-3%	5%	-5%	?	15%	25%
CC(=O)CSc1ncnc2c1oc1ccccc12	9%	?	-9%	?	18%	15%
COc1cc(/C=N/N=C/c2cc(OC)c(O)c(OC)c2)cc(OC)c1O	0%	3%	-4%	17µM*	0%	14%
c1ccc(C[n+]2c(-c3ccccc3)csc2Nc2ccccc2)cc1	-1%	-4%	0%	-11%	1%	-17%
CC1=Nc2cc([N+](=O)[O-])ccc2NC(C)(C)C1	5%	12%	-9%	-18%	3%	-15%
Cc1ccc2occ(/C=C/C(=O)c3ccccc3O)c(=O)c2c1	12%	7%	-7%	?	?	8%
O=C(Oc1ccc(Cl)cc1)c1ccc(COC(=O)c2cnccn2)cc1	-3%	9%	0%	12µM*	-5%	12%
Cc1ccc(-c2cc(-c3coc4ccc(Cl)cc4c3=O)c3c(n2)-c2ccccc2OC3)cc1	/	/	/	-6%	/	0%
Cc1ccc2nc(SCC(=O)c3ccc4c(c3)OCO4)[nH]c2c1	5%	6%	-1%	?	9%	-7%
COc1ccc(C(=O)Nc2cccc(NC(=O)c3cccs3)c2)cc1OC	8%	-6%	/	11µM*	5%	/
COC(=O)c1ccc(-c2cc(C(=O)O)c3cc4c(cc3n2)OCCO4)cc1	-1%	?	-3%	4.8µM*	3%	7%
COc1cccc(C(=O)N(Cc2ccco2)c2ccccn2)c1	/	/	/	-7%	/	/
COc1ccc(Nc2cc(C(=O)NCCCN(C)Cc3ccccc3)c3ccccc3n2)c(OC)c1	/	/	/	-17%	/	/
CC(Cc1ccccn1)NC(=O)c1ccc(OC2CCN(CCc3ccccc3)CC2)cc1 (stereo unspecified)	16%	?	/	?	22%	/
